Screens as filed in PubChem.
Most compounds without a hit are left out; they make up all but 5.2% or so of the library.
Tau fibril FP – blocks human tau fibril formation measured by polarization. Potency, µM (doses to about 57.7 µM), for inactives: at the top dose activity, negative = inhibition, actives largely listed as inhibitors. P10636. K18 P301L tau heparin fibrillization, Alexa594 FP, 6 h. actives 0.39% (n = 280,000); note: potency is the fitted concentration of half-maximal effect; % is set by controls: 0 for no effect and ±100 for the full control effect; nearly all actives have a fitted effect of over 55% in size
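FP of Alexa 594-tau after heparin (20 uM) induction. Substrate: human K18 P301L, 15 uM unlabeled, 0.24 uM labeled. Buffer 100 mM sodium acetate pH 7. 6 hr, 37 C.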
Tau fibril ThT – blocks human tau fibril formation measured by thioflavin T; AID 1460; actives 2.1% (n = 270,000); P10636; recombinant tau K18 P301L, heparin-induced fibrillization, ThT fluorescence; Potency, µM (top dose mostly 57.4 µM), without a hit: at the highest dose activity, negative = inhibition, usual class: inhibitors; note: potency is the fitted concentration of half-maximal effect; % is set by controls: 0 for no effect and ±100 for the full control effect; nearly all actives have a fitted effect of over 55% in size
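Fibril formation assay: tau K18 P301L at 15 uM with trace Alexa 594 label, heparin inducer 20 uM, pH 7 sodium acetate buffer, 37 C for 6 hr; endpoint ThT signal.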
Sfp inh – inhibitors of Bacillus subtilis Sfp phosphopantetheinyl transferase | Q9F4F7 | Biochemical Sfp PPTase activity, qHTS | Potency, µM, for inactives: largest response in the series, negative = inhibition, most hits filed as inhibitors | actives 3.5% (n = 310,000);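 note: the enzyme is Sfp with the accession as filed and its product quenches rhodamine fluorescence; potency is the fitted concentration of half-maximal effect; 0% = enzyme reaction without inhibitor and -100% = no enzyme wells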
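Fluorescence-quenching assay with 15 nM Sfp, 5 uM rhodamine-CoA and 12.5 uM BHQ-2-labelled ybbR peptide in pH 7.6 Hepes/MgCl2 buffer. Enzyme was pre-incubated with compound for 15 min at room temperature. Rate was taken from the 30-min fluorescence change (525/598 nm).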
Tau fluor cs – counter-screen for tau fibril formation inhibitors; AID 1463; Potency, µM (series often up to 57.7 µM), without a hit: at the highest dose activity change, negative = decrease; actives 0.93% (n = 280,000); tau K18 P301L (four-repeat tau fragment) Alexa594 fluorescence, heparin fibrillization; note: potency is the fitted concentration of half-maximal effect; % is set by controls: 0 for no effect and ±100 for the full control effect; nearly all actives have a fitted effect of over 55% in size
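Human K18 P301L tau (15 uM unlabeled plus 0.24 uM Alexa 594-labeled, final) in 100 mM sodium acetate pH 7 was mixed with compound and 20 uM heparin and incubated 6 hr at 37 C.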
Coupling enz – counter-screen for Giardia aldolase inhibitors: coupling enzyme system; actives 0.67% (n = 290,000); activity change, negative = inhibition, % at 58.2 µM, hits read low; coupling enzyme system counterscreen, AmpLite Red fluorescence; in the data active = activity change below about -30%; note: % is set by controls: 0 for no effect and ±100 for the full control effect
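Compounds tested against the coupling enzymes alone at 57.5 uM final; readout was AmpLite Red fluorescence (525/598 nm) after 20 min at RT.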
Sfp PPTase conf – Sfp phosphopantetheinyl transferase inhibition, confirmation. shares compounds with Sfp inh. Sfp PPTase enzymatic assay, qHTS titration. Potency, µM (series often up to 114 µM), inactives show at the highest dose activity change, negative = inhibition, hits mostly inhibitors. actives 79% (n = 380);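 note: potency is the fitted concentration of half-maximal effect; plate controls were uninhibited Sfp reaction for no effect and no enzyme control for full effect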
Sfp gel assay – Inhibits B. subtilis Sfp phosphopantetheinylation; AID 2707; Potency, µM, usual class: inhibitors; purified Sfp, gel-based phosphopantetheinylation read-out; shares compounds with Sfp inh; actives 20% (n = 210);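 active = potency below 100 µM; inconclusive = dose-dependent response but potency above 100 µM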;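 note: band intensities scaled against SCH202676 control wells before curve fitting; potency is an IC50 for inhibitors of Sfp transfer activity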
Casp1 catalase – inhibits human caspase-1 in catalase buffer, redox counter-screen | Potency, µM (highest dose often 57.5 µM), for the others: at the highest dose activity change, negative = inhibition, usual class: inhibitors | 30 tested, under 10 active | shares compounds with Coupling enz | caspase-1 Ac-WEHD-AFC fluorescence rate, catalase buffer | AID 888; active = well fitted inhibition curve with a large enough effect in the main read-out, with a control signal flat; inconclusive = small, poorly fitted or top-dose-only effect, or a change in a side signal; inactive = no such curve, though single readings can be large or run the other way
Casp1 confirm – confirmation of allosteric or competitive inhibitors of human caspase-1; actives 20% (n = 60); purified caspase-1, fluorogenic substrate cleavage; Potency, µM (series often up to 57.5 µM), for inactives: at the top dose activity change, negative = inhibition, most hits filed as inhibitors; shares compounds with Coupling enz; active = well fitted inhibition curve with a large enough effect in the main read-out, with a control signal flat; inconclusive = small, poorly fitted or top-dose-only effect, or a change in a side signal; inactive = no such curve, though single readings can be large or run the other way
CASP7 inh CRC – confirmation of allosteric or competitive inhibitors of human caspase-7; 60 tested, under 10 active; Potency, µM (titrated, usually from 57.5 µM), without a hit: top-dose activity change, negative = inhibition, hits mostly inhibitors; shares compounds with Coupling enz; AID 897; recombinant caspase-7, fluorogenic substrate cleavage; active = well fitted inhibition curve with a large enough effect in the main read-out, with a control signal flat, not every such curve was filed as active; inconclusive = small, poorly fitted or top-dose-only effect, or a change in a side signal; inactive = no such curve, though single readings can be large or run the other way
Casp7 cysteine – counter-screen for redox active caspase-7 inhibitors: cysteine buffer; shares compounds with Coupling enz; caspase-7 enzyme with cysteine, fluorogenic substrate, redox counterscreen; Potency, µM (top dose mostly 57.5 µM), for inactives: top-dose activity change, negative = inhibition, usual class: inhibitors; 60 tested, under 10 active; AID 908; active = well fitted inhibition curve with a large enough effect in the main read-out, with a control signal flat; inconclusive = small, poorly fitted or top-dose-only effect, or a change in a side signal; inactive = no such curve, though single readings can be large or run the other way
Casp7 catalase – inhibits caspase-7 in catalase buffer, redox counter-screen; Potency, µM (highest dose often 57.5 µM), inactives show at the top dose activity, negative = inhibition, usual class: inhibitors; 30 tested, under 10 active; shares compounds with Coupling enz; AID 909; Caspase-7 Ac-DEVD-AFC fluorescence rate, catalase buffer; active = well fitted inhibition curve with a large enough effect in the main read-out, with a control signal flat; inconclusive = small, poorly fitted or top-dose-only effect, or a change in a side signal; inactive = no such curve, though single readings can be large or run the other way
Casp1 cysteine – inhibits caspase-1 in cysteine buffer, redox counter-screen; shares compounds with Coupling enz; recombinant caspase-1, fluorogenic substrate, cysteine buffer; Potency, µM (series often up to 57.5 µM), for the others: at the highest dose activity change, negative = inhibition, most hits filed as inhibitors; 60 tested, under 10 active; AID 929; active = well fitted inhibition curve with a large enough effect in the main read-out, with a control signal flat; inconclusive = small, poorly fitted or top-dose-only effect, or a change in a side signal; inactive = no such curve, though single readings can be large or run the other way
Active calls of the source: *; i = inactive; ? = inconclusive; . = no result shown; [ ] = remark or other dose. Unless noted, calls come from the whole dose curve; as a rule, active = well fitted curve in the direction sought with a large enough effect; inconclusive = small, poorly fitted or top-dose-only effect, or another doubt; inactive = no such curve, though single readings can be large; an effect the other way counts as inactive or inconclusive.

SMILES	Tau fibril FP	Tau fibril ThT	Sfp inh	Tau fluor cs	Coupling enz	Sfp PPTase conf	Sfp gel assay	others
CCOC(=O)c1c(-c2ccc(C)o2)csc1NC(=O)CSc1nnnn1-c1ccccc1	1%	-10%	3.5µM*	4%	-3	9.4µM*	.
Cc1ccc(-c2nc(CNC(=O)Nc3ccccc3)c(C)o2)cc1	-7%	-1%	.	-16%	.	.	.
COC(=O)C(CC(=O)c1ccc(Br)cc1)n1ccnc1 (stereo not drawn)	10%	?	1.6µM*	2%	6	8.3µM*	.
O=C(CSc1ncnc2sc3c(c12)CCCCC3)NCc1ccco1	5%	-15%	14µM*	-12%	4	53µM*	.
O=C(CC(Nc1ccc(F)cc1)C(=O)O)c1ccccc1 (stereo not drawn)	-1%	?	2.2µM*	3%	-3	15µM*	i
CS(=O)(=O)c1ncc(Cl)c(C(=O)Nc2ccc(OC(F)F)cc2)n1	.	.	?	.	5	.	.
O[C@@H]1CO[C@H]2C1OC[C@@H]2O (stereo partly drawn)	.	.	-3%	.	4	.	.
O=C(Nc1ccc2c(c1)OCO2)[C@@H]1[C@@H]2C(=O)N(C3CCCCC3)C(=O)[C@@H]2C2c3ccccc3C=CN21 (stereo partly drawn)	-14%	?	-12%	?	-35*	.	.	Casp1 catalase=-3%;Casp1 confirm=-25%;CASP7 inh CRC=-16%;Casp7 cysteine=-16%;Casp7 catalase=6%;Casp1 cysteine=-3%
Cc1c(C(=O)OCC2CCCO2)[nH]c2c1C(=O)CC(c1ccco1)C2 (stereo not drawn)	-7%	?	16µM*	-9%	-1	37µM*	i
COc1ccc2c(c1)SCCC2=O	11%	-5%	14%	-1%	2	.	.
N[C@H](CC(=O)O)C(=O)O	10%	3%	?	6%	3	.	.
COc1ccc(CNC(=S)Nc2ccc(OC)cc2)cc1	2%	1%	12%	-3%	3	.	.
CN1CCN(C(=S)C(=O)Nc2ccc(Br)cc2)CC1	?	?	1.3µM*	-20%	-37*	6.6µM*	.
C/C(=N\Nc1ccc([N+](=O)[O-])cc1)c1ccc(N)cc1	-4%	6%	?	1%	0	.	.
O=C1c2ccccc2C(=O)c2c1ccc(C(=O)N1CCCCC1)c2NCCO	-2%	-15%	13%	-12%	0	.	.
Cc1cccc(Nc2nc(NCc3ccco3)c3ccccc3n2)c1	?	-13%	2.5µM*	?	0	37µM*	i
Cc1ccc(Nc2nc(-c3sc(NC(=O)c4ccco4)nc3C)cs2)cc1	12%	4µM*	16µM*	?	-4	53µM*	?
COC(=O)c1ccc(CSc2n[nH]c(=S)s2)o1	4%	-7%	-27%	-2%	6	.	.
COc1ccc(C2CC(=O)N3CN(c4ccccc4F)CSC3=C2C#N)cc1OC (stereo not drawn)	?	28µM*	8.9µM*	-24%	-14	.	.	Casp1 catalase=2%;Casp1 confirm=-13%;CASP7 inh CRC=-8%;Casp7 cysteine=-10%;Casp7 catalase=7%;Casp1 cysteine=-3%
c1ccc2c(c1)[nH]c1nc(SCCN3CCOCC3)nnc12	-1%	0%	4.5µM*	2%	2	9.4µM*	.
Cc1cc(Nc2cccc(Cl)c2)nc(NCc2ccccc2)n1	?	?	16µM*	?	-6	59µM*	?
CC(=O)Nc1cc(OC(C)=O)c2nonc2c1OC(C)=O	2µM*	1.1µM*	40µM*	?	-77*	.	.	Casp1 catalase=-25%;Casp1 confirm=-63%;CASP7 inh CRC=-32%;Casp7 cysteine=-13%;Casp7 catalase=1%;Casp1 cysteine=?
S=C(Nc1cccc(Cl)c1)Nc1cccc2cnccc12	7%	3%	1.4µM*	4%	4	13µM*	?
Cc1sc(NC(=O)c2ccccc2)c(C(=O)c2ccccc2)c1C	-6%	?	13µM*	-22%	0	13µM*	.
COc1ccccc1NC(=O)CSc1nnc(-c2ccccn2)n1Cc1ccco1	-9%	-6%	4.5µM*	-11%	-1	59µM*	i
Cc1ccc2nc(SCC(=O)Nc3ccc(C)c([N+](=O)[O-])c3)[nH]c2c1	?	?	1%	?	-6	.	.
Cc1ccc(OC(C)C(=O)Nc2ccccc2C(=O)NCc2cccnc2)cc1C (stereo not drawn)	.	.	-4%	.	.	.	.
COC(=O)C(C)CCCC(C)CCCC(C)CCCC(C)C (stereo not drawn)	.	.	7%	.	1	.	.
COc1ccc(-c2[nH]c(-c3ccccc3)nc2SCC(=O)Nc2nccs2)cc1	2%	-2%	-1%	-4%	7	.	.
COc1cccc(N(CC(=O)N2CCC(C)CC2)S(=O)(=O)c2ccc(C)cc2)c1	1%	-3%	.	-9%	.	.	.
